How the values were obtained:
Experiment in all cases: PBM binding z-score (relative to random genomic background probes); higher = stronger binding; sequences stand for … in GC…GCGATTGACAGCGTAGAATGAAGG
[1] = system: FXR:RXRa (NR concentration 270 nM, RXRa partner concentration 90 nM)
How it was run: (§1)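 Ligand-free nuclear receptor dimers were applied to custom Agilent 4×180K protein-binding microarrays whose double-stranded probes carried direct-repeat seeds, single-nucleotide variants, half-site ablations and random human genomic background sequences in 34-nt variable regions. Incubation lasted 1 h. Binding z-scores were computed against the random background probes from regression-normalized fluorescence.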

[2] = system: LXRa:RXRa (NR concentration 270 nM, RXRa partner concentration 90 nM)
How it was run: as §1

[3] = system: LXRa homodimer (NR concentration 270 nM)
How it was run: as §1

[4] = system: LXRb:RXRa (NR concentration 270 nM, RXRa partner concentration 90 nM)
How it was run: as §1

[5] = system: LXRb homodimer (NR concentration 270 nM)
How it was run: as §1

[6] = system: PPARa:RXRa (NR concentration 270 nM, RXRa partner concentration 90 nM)
How it was run: as §1

[7] = system: PPARg:RXRa (NR concentration 180 nM, RXRa partner concentration 90 nM)
How it was run: as §1

[8] = system: PPARg:RXRa 270nM:90nM, anti-RXR (NR concentration 270 nM, RXRa partner concentration 90 nM)
How it was run: as §1

[9] = system: PPARg:RXRa 30nM:10nM, anti-RXR (NR concentration 30 nM, RXRa partner concentration 10 nM)
How it was run: as §1

[10] = system: PPARg:RXRa 90nM:30nM, anti-RXR (NR concentration 90 nM, RXRa partner concentration 30 nM)
How it was run: as §1

[11] = system: PPARg:RXRa DBDmut IVT, anti-RXR (DBD mutation: RXRa K156A/R161A, NR concentration 270 nM, RXRa partner concentration 90 nM)
How it was run: as §1

[12] = system: PPARg:RXRa IVT, anti-PPARg (NR concentration 270 nM, RXRa partner concentration 90 nM)
How it was run: as §1

[13] = system: PPARg DBDmut:RXRa IVT, anti-PPARg (DBD mutation: PPARg1 K132A/R137A, NR concentration 270 nM, RXRa partner concentration 90 nM)
How it was run: as §1

[14] = system: PPARg DBDmut IVT, anti-PPARg (DBD mutation: PPARg1 K132A/R137A, NR concentration 270 nM)
How it was run: as §1

[15] = system: PPARg homodimer (NR concentration 180 nM)
How it was run: as §1

[16] = system: PXR:RXRa (NR concentration 270 nM, RXRa partner concentration 90 nM)
How it was run: as §1

[17] = system: PXR homodimer (NR concentration 270 nM)
How it was run: as §1

[18] = system: RARa:RXR (NR concentration 270 nM, RXRa partner concentration 90 nM)
How it was run: as §1

[19] = system: RARa homodimer (NR concentration 270 nM)
How it was run: as §1

[20] = system: RARb:RXRa (NR concentration 270 nM, RXRa partner concentration 90 nM)
How it was run: as §1

Sequence	PBM binding z-score [1]	PBM binding z-score [2]	PBM binding z-score [3]	PBM binding z-score [4]	PBM binding z-score [5]	PBM binding z-score [6]	PBM binding z-score [7]	PBM binding z-score [8]	PBM binding z-score [9]	PBM binding z-score [10]	PBM binding z-score [11]	PBM binding z-score [12]	PBM binding z-score [13]	PBM binding z-score [14]	PBM binding z-score [15]	PBM binding z-score [16]	PBM binding z-score [17]	PBM binding z-score [18]	PBM binding z-score [19]	PBM binding z-score [20]
CAAACTAGGACAAAGGTCAAAGTCGAGCCAACCA	6.31	6.08	4.5	5.58	2.61	7	12.1	10.6	10.9	11.9	6.48	7.54	2.91	1.8	4.89	5.62	2.1	6.43	3.25	4.8
TCTGCTAGGTGAACGATGGTCAGCTAATCTGCTA	-0.414	-0.432	-0.946	-0.499	-1.35	0.449	0.238	0.769	1.17	0.916	3.12	2.97	-0.708	-0.769	-0.746	-0.428	-0.962	-0.153	-1.26	0.881
TCTTTTAGATCAACAGGAGGTTAAGAAAGATCGA	1.27	1.43	0.248	1.57	0.898	1.55	0.2	2.27	3.57	3.17	2.11	0.854	1.33	1.69	0.914	1.3	0.393	1.6	0.513	0.952
GCGACTGGGGCAACGCAGGTTACCATAAGGTTGG	0.326	0.211	-0.468	0.14	-0.947	1.52	1.61	1.27	-0.287	0.414	4.39	4.13	-0.305	-0.763	-0.0289	0.606	-0.69	0.702	-1.06	1.19
TAGCCTAGGTCATGGACCAGTATACCACGCGAAC	4.39	3.44	0.268	2.46	-0.208	4.18	3.5	3.32	0.758	2.23	1.67	3.14	0.484	0.282	1.64	1.69	-0.467	2.85	-0.128	3.77
ACAGACAGGTGAGTGAAGGTAACTCACCTGGACG	0.567	0.338	-0.604	-0.347	-0.328	0.358	0.593	0.216	0.0231	-0.144	0.281	1.01	0.307	0.131	-0.03	-0.17	-0.14	0.495	-0.345	0.553
TATCCTAGGTCATTGGGCCAGTATAGTACGCATC	4.8	6.02	5.49	3.44	2.48	4.44	5.45	4.94	2.33	4.11	4.13	5.49	1.68	3.21	2.35	2.21	0.746	2.96	0.931	3.98
ATACCAAGGTGATCGTGAGGTCGTTAATACTAAC	1.59	1.12	0.651	1.37	-0.102	1.55	0.445	0.146	-0.147	0.0284	0.582	1.08	0.575	0.441	1.01	3.26	1.7	2.15	0.0918	1.44
CCTAGCAGACCAGGGTCACTCAAGCATTTCGCTT	2.1	1.88	-0.131	2.25	-0.581	3.23	0.556	1.21	-0.525	0.444	-0.221	0.416	-0.792	-1.1	0.914	2.63	-0.0947	3.3	-0.0324	2.32
AGAATGAAGTTACCAAAGATCAGGGAAACGCTTG	-0.327	0.631	-0.337	-0.292	-0.771	-0.153	0.523	0.0888	0.0872	0.08	-0.595	-0.423	0.443	0.266	-0.127	-0.206	-0.375	-0.000481	-0.214	-0.335
TATACAGGGTCAAAGGCCGGAGTACGAATGTCGA	6.93	6.1	2.37	4.53	2.31	6.26	7.67	6.73	4.47	6.51	2.46	4.9	2.77	1.88	2.2	3.97	0.381	5.47	1.43	4.27
CGTCCAAGGTTAAAGGTCAGTGAAGAGATGACGG	6.23	5.21	1.72	4.9	0.226	6.28	8.06	7.36	6.31	8.12	1.93	4.19	0.18	0.148	3.37	5.79	0.975	7.42	1.36	5.01
AGAAAGAGGTTATTAAGATCAGGGAATTGCGGTC	2.15	2.15	0.442	1.75	0.379	2.71	1.18	1.43	0.665	1.29	1.7	1.4	0.63	0.0238	1.2	1.38	0.96	1.93	1.28	1.97
CAAACTAGGTCACGAATGGTCAAAGTCGAATGAC	4.48	5.29	0.845	3.46	0.546	5.82	9.24	7.45	5.7	7.36	8.28	9.26	2.84	3.79	2.55	2.47	0.0543	3.22	0.681	4.62
AGAATGAGGTTACCAAAGCTCAGGGAAACGCTTG	1.93	3.99	-0.0854	1.96	-0.341	3.46	2.2	2.57	0.532	1.81	3.42	3.11	0.652	0.289	0.125	0.966	-0.338	1.77	-0.239	2.15
ATCTCTAGGTAAGACCCAGTTCAGTGAAGAACGC	0.43	0.778	0.612	0.599	0.872	0.54	0.457	0.208	0.196	0.526	2.24	1.79	0.676	0.699	0.695	0.9	1.45	0.59	0.821	0.371
CCTACTGGGCCACGAAAGGTCATAGATTCAGTGA	3.74	5.02	4.02	4.2	0.194	4.78	4.68	4.98	2.28	4.2	5.75	6.04	0.35	1.08	3.16	4.97	0.915	5.39	0.471	4.03
TCTTGTAGATCAATAGAGGTTAAGAAGGTGCGCT	0.831	2.82	0.464	1.44	-0.193	2	0.18	1.52	2.75	1.95	1.45	0.982	-0.0465	0.519	0.274	2.12	-0.00143	1.94	0.262	0.921
GATACAGGGTCAAGGCCCGAGTACGCGTATTGAT	6.52	4.01	-0.361	3.39	-0.411	5.39	5.65	5.62	2.48	4.12	2.09	3.66	0.597	-0.396	1.27	3.48	0.163	4.6	0.3	4.31
GCGACTGGGGCATCTGCAGGTTACCATAACTTAA	-0.256	0.365	-0.281	1.41	-0.198	1.53	0.863	1.01	-0.39	0.715	3.92	2.96	-0.0823	-0.117	0.207	0.314	-0.507	0.637	-1.22	0.859
AGAATTAGGTTACCAAAGATCAGGGAAACGCTTG	0.207	4.78	0.162	1.15	-0.0791	2.9	3.46	3.45	1.37	2.53	6.61	6.16	1.54	0.973	1.54	0.000566	0.073	0.336	1	1.25
GCTACTGGGGCAAAGCAGGTTACCATAAGGTTGG	0.552	0.174	-0.316	0.4	-0.276	2.24	2.37	2.63	0.398	1.52	6.4	5.54	0.032	-0.0829	0.182	0.319	-0.456	0.495	-0.534	1.12
CCAGACAGGTGAAAGGTAAATCAGTCTGGTACGC	0.431	0.642	-0.205	0.749	-0.327	3.27	5.01	5.7	4	6.32	1.86	2.8	0.0874	-1.06	2.52	0.697	-0.183	1.67	0.663	1.04
TCTAGTAGTTGAAGGGCAACCGACGAGTCCGTTT	0.63	0.618	-0.0916	0.268	-0.134	0.455	-0.018	1.65	2.83	2.22	1.78	0.527	0.13	-0.187	0.499	0.507	0.346	-0.0241	0.58	1.4
AGTCAAAGTTCATTTAGGTAACGTAAGATATGCT	6.47	6.25	6.58	4.2	3.14	4.58		6.05	2.98	5.09	0.638	3.21	1.36	1.51	2.39	5.45	8.27	3.63	1.4	4.66
TCTAGTTGGTCAAGGAGGTCACACACGACGGGTA	3.04	3.16	1.88	3.23	0.53	3.73	2.59	3.56	3.6	3.39	2.22	3.77	0.973	1.49	2.56	4.22	1.23	4.22	1.46	3.47
CCTAGCAGGCCAGGGTCACTCAAGCATTTCGCTT	2.38	1.67	-0.285	1.95	-1.05	3.1	0.907	1.65	-0.362	0.635	0.393	0.98	-0.961	-1.38	1.04	2.63	-0.595	3.17	-0.537	2.73
GCTTGTAGATCAAGGATAAGAAAGACTAAGCTAA	-0.495	-1.03	-0.557	-0.935	-0.998	-0.619	0.375	0.179	-0.00993	-0.0632	0.345	-0.0525	-0.469	-0.526	-0.571	-0.567	-0.33	-0.653	-1.12	-1.81
CCTTACTGGTCACTGACAGGTTATAGCATTTGGA	0.509	0.779	0.811	0.822	0.49	0.699	0.266	0.384	-0.0661	0.378	1.41	0.777	0.395	0.913	1.46	0.611	0.48	0.74	1.52	1.72

Reference: the supplement of paper PMC6555819
